For assay [1], the target named is Acetylcholinesterase (Homo sapiens) (UniProt P22303). As to the kind of experiment: Acetylcholinesterase (AChE) small molecule antagonists: enzyme-based qHTS assay (AID 1347397; calls by dose curve; further: nearly all actives have a fitted effect of over 55% in size; further: potency means the concentration at half of the fitted maximal effect). The note with it: Potency: AChE enzyme activity inhibition. Summed up:
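Colorimetric DTNB readout of acetylthiocholine hydrolysis, 10 min at room temperature, after 30 min room-temperature exposure of 50 mU/mL recombinant human enzyme to compound; DMSO vehicle control.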

The target is the same in assay [2]. Briefly: Acetylcholinesterase (AChE) small molecule antagonists: fluorescence cell-based qHTS assay (AID 1347398; calls by dose curve; further: nearly all actives have a fitted effect of over 50% in size; further: potency means the concentration at half of the fitted maximal effect). The note with it: Potency: AChE activity. The essentials: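 Cellular AChE activity read as thiocholine from acetylthiocholine hydrolysis, detected by Thiolite Green fluorescence at 490/520 nm after 40 min at room temperature. Compounds were pre-incubated 30 min at 37 C on adherent SH-SY5Y cells.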

Assay [3] shares this target. As to the kind of experiment: Acetylcholinesterase (AChE) small molecule antagonists: enzyme-based qHTS assay with human liver microsomes (AID 1347399; calls by dose curve; further: nearly all actives have a fitted effect of over 60% in size). The note with it: Potency: qHTS inhibition. Summed up:
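Recombinant human AChE (50 mU/mL in the enzyme mix) and human liver microsomes (0.25 mg/mL final) were preincubated with compound and NADPH (0.25 mg/mL final) for 30 min at 37 C. Acetylthiocholine/DTNB was then added; thiocholine was read colorimetrically after 10 min at room temperature.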

For assay [4], the target named is Cytochrome P450 2D6 (Homo sapiens) (UniProt P10635). As to the kind of experiment: Cytochrome P450 Family 2 Subfamily D Member 6 (CYP2D6) small molecule antagonists: luciferase reporter qHTS assay (AID 1671196). Further: nearly all actives have a fitted effect of over 50% in size. Further: potency means the concentration at half of the fitted maximal effect. Summed up:
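Room-temperature luminescent CYP2D6 activity assay: compound preincubated 10 min with enzyme–substrate mix, NADPH-initiated reaction 1 h, detection reagent 20 min before reading.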

Assay [5] has as its target Cytochrome P450 2C19 (Homo sapiens) (UniProt P33261). As to the kind of experiment: Cytochrome P450 Family 2 Subfamily C Member 19 (CYP2C19) small molecule antagonists: luciferase reporter qHTS assay (AID 1671197). Further: nearly all actives have a fitted effect of over 65% in size. Further: potency means the concentration at half of the fitted maximal effect. Summed up:
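Luminescent readout of CYP2C19 activity: luciferin product detected 20 min after adding detection reagent. Before that, compound and enzyme-substrate mix preincubated 10 min at room temperature; NADPH-regenerating system started a 1 h, 37C reaction. Ketoconazole as positive control.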

The target of assay [6] is Cytochrome P450 2C9 (Homo sapiens) (UniProt P11712). As to the kind of experiment: Cytochrome P450 Family 2 Subfamily C Member 9 (CYP2C9) small molecule antagonists: luciferase reporter qHTS assay (AID 1671198). Further: nearly all actives have a fitted effect of over 50% in size. Further: potency means the concentration at half of the fitted maximal effect. The essentials:
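Enzyme-substrate mix preincubated with compound 10 min at room temperature; reaction started with NADPH regeneration solution, 1 h 37C. Luminescent luciferin product read after 20 min detection reagent.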

Assay [7] addresses Cytochrome P450 1A2 (Homo sapiens) (UniProt P05177). Briefly: Cytochrome P450 Family 1 Subfamily A Member 2 (CYP1A2) small molecule antagonists: luciferase reporter qHTS assay (AID 1671199). Further: nearly all actives have a fitted effect of over 50% in size. Further: potency means the concentration at half of the fitted maximal effect. The essentials:
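Room-temperature CYP1A2 reaction with proluciferin substrate: compounds added from DMSO, 10 min preincubation, NADPH regeneration for 1 h. Luciferin detection reagent then added; luminescence recorded as RLU.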

Assay [8] has as its target Voltage-gated inwardly rectifying potassium channel KCNH2 (Homo sapiens) (UniProt Q12809). As to the kind of experiment: Human Ether-a-go-go-Related Gene (hERG) channel small molecule antagonists: fluorescence cell-based qHTS assay (AID 1671200). Further: nearly all actives have a fitted effect of over 50% in size. Further: potency means the concentration at half of the fitted maximal effect. The essentials: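 Read-out: thallium influx as a surrogate for potassium, tracked as fluorescence (480 nm ex/540 nm em) every second for 2 min after Stimulus Buffer addition in dye-loaded hERG-U2OS cells.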

For assay [9], the target named is Cytochrome P450 3A4 (Homo sapiens) (UniProt P08684). As to the kind of experiment: Cytochrome P450 Family 3 Subfamily A Member 4 (CYP3A4) small molecule antagonists: luciferase reporter qHTS assay (AID 1671201). Further: nearly all actives have a fitted effect of over 50% in size. Further: potency means the concentration at half of the fitted maximal effect. Summed up: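 Luminescent readout (RLU) proportional to CYP3A4 activity, from luciferin generated off a proluciferin substrate. Enzyme–substrate mix plus compound 10 min at room temp, NADPH regeneration 1 h, detection reagent 20 min.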
Cytochrome P450 3A4 (Homo sapiens), sequence (P08684 whole entry, looked up): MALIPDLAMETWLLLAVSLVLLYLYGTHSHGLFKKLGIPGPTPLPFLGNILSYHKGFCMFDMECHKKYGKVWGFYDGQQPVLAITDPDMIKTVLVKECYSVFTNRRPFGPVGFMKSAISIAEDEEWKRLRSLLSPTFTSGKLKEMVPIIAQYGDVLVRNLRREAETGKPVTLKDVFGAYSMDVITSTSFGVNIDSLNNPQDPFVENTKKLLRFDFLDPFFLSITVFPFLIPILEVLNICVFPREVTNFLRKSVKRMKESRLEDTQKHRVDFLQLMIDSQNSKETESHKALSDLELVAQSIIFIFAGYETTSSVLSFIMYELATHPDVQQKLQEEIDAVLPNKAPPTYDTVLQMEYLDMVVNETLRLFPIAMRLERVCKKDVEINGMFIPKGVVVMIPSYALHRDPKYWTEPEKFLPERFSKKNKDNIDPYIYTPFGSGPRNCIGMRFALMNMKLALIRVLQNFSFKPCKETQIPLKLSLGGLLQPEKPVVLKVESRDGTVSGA

Where “and” joins values, the source holds several entries; their conditions need not be identical. Equal values may be shown once. Records with an inconclusive call do not appear. Calls of active or inactive are those of the source. Unless noted, the call rests on the fitted dose curve; in most records, active means well fitted curve in the direction sought with a large enough effect in the repeat runs; inconclusive means weak or mixed curves; inactive means no such curve, though single readings can be large; an effect the other way counts as inactive or inconclusive.

Cytochrome P450 2C19 (Homo sapiens), sequence (P33261 whole entry, looked up): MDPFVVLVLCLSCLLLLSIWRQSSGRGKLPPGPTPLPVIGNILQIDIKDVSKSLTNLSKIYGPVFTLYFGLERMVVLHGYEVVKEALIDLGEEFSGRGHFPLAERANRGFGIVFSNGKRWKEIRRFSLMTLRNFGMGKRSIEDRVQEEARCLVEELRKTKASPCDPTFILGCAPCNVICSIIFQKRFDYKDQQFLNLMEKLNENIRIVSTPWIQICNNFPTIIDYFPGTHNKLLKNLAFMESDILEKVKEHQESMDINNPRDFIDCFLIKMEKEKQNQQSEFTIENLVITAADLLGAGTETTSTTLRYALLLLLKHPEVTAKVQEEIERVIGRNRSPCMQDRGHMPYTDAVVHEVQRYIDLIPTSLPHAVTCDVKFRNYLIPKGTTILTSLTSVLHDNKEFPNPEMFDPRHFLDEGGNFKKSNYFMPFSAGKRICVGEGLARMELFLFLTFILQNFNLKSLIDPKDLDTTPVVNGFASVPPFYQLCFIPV
Acetylcholinesterase (Homo sapiens), sequence (P22303 whole entry, looked up): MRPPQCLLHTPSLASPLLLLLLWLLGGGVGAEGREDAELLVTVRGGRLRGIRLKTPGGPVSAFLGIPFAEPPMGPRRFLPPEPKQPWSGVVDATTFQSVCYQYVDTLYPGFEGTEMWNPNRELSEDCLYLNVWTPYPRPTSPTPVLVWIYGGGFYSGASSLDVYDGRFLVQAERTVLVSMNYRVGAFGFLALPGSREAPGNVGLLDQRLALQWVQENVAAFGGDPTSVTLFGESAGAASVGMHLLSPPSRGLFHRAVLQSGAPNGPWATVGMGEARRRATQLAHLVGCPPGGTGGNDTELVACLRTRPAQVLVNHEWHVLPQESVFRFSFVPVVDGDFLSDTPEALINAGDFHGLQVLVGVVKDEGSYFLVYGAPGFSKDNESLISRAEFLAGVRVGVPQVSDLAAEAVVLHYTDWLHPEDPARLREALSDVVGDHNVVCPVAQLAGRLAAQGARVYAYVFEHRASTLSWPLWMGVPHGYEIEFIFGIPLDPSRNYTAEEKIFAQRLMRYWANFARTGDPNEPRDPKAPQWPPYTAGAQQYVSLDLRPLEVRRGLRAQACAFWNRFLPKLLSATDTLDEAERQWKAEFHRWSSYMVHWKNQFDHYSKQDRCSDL
Cytochrome P450 1A2 (Homo sapiens), sequence (P05177 whole entry, looked up): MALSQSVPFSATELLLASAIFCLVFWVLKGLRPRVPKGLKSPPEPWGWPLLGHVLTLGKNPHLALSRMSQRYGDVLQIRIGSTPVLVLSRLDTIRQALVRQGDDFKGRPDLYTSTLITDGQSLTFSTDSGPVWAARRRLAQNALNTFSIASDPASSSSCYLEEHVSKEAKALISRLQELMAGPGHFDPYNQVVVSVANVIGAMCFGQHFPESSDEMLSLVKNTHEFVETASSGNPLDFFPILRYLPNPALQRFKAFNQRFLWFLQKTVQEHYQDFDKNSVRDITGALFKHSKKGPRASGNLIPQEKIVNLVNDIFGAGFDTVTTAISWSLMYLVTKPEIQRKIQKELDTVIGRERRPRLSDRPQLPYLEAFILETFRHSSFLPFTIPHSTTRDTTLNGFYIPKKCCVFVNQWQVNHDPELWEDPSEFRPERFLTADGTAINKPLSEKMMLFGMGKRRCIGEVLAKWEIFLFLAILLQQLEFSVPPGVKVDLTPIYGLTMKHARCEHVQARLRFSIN
Cytochrome P450 2C9 (Homo sapiens), sequence (P11712 whole entry, looked up): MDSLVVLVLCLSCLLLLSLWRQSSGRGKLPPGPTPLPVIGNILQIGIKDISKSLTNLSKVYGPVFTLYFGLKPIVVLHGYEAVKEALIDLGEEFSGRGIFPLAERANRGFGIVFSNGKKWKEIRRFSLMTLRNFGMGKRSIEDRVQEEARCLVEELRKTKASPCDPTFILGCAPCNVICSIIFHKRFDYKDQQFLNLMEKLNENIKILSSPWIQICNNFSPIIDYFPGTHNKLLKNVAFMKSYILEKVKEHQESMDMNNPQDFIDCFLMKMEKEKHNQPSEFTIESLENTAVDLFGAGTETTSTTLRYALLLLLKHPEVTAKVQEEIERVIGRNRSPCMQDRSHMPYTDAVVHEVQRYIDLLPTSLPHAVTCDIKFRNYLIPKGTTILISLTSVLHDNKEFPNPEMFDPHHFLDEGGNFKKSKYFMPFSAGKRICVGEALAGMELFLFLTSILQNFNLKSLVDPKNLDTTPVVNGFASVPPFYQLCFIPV
Voltage-gated inwardly rectifying potassium channel KCNH2 (Homo sapiens), sequence (Q12809 whole entry, looked up): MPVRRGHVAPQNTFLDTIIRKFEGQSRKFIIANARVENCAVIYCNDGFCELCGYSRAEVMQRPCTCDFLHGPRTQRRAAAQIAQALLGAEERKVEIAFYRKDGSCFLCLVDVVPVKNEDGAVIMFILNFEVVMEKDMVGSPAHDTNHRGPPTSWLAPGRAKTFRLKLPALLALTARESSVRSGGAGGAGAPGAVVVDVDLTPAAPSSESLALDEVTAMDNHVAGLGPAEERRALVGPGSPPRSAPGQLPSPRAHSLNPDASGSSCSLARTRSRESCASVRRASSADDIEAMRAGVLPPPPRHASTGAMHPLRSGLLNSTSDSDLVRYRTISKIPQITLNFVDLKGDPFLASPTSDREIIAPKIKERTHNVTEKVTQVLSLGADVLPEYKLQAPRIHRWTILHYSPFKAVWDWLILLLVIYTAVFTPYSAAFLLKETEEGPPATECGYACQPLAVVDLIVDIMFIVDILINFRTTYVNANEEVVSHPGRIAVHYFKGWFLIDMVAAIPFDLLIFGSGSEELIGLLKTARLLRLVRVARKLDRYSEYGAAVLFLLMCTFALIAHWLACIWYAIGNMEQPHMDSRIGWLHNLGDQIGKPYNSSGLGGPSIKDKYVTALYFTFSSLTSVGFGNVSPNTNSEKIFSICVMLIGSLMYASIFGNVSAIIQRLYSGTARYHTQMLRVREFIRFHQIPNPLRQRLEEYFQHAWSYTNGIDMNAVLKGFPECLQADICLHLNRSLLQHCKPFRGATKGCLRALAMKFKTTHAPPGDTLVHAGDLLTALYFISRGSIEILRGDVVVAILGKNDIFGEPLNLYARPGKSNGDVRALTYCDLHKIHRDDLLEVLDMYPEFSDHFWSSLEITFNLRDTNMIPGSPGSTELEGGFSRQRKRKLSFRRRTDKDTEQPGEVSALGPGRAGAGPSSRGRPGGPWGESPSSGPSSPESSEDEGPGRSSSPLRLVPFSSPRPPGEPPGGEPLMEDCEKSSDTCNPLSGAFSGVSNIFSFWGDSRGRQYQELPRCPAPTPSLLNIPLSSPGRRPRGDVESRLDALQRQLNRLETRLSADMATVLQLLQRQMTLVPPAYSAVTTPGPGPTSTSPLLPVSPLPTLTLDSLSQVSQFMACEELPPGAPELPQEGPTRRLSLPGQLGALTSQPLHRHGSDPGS
Cytochrome P450 2D6 (Homo sapiens), sequence (P10635 whole entry, looked up): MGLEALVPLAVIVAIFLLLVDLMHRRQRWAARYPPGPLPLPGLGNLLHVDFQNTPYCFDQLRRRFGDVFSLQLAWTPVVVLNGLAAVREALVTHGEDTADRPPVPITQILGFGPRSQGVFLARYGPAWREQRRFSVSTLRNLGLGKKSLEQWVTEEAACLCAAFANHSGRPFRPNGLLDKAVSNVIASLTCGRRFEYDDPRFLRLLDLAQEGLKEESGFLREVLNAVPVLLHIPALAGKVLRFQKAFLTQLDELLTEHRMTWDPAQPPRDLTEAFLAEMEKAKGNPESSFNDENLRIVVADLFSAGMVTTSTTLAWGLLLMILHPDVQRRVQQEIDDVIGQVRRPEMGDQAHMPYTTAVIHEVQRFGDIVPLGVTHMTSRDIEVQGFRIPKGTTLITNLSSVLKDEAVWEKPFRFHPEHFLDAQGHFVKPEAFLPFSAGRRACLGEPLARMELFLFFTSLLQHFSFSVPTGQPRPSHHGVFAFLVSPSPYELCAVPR

For `CCOC(=O)C1(c2ccccc2)CCN(CCC(C#N)(c2ccccc2)c2ccccc2)CC1`, the Potency result in assay [1], in assay [2], in assay [3] and in assay [7] was “inactive” each time. The Potency is 4.9 µM (active) in assay [4], 9.77 µM (active) in [5], 3.09 µM (active) in assay [6] and 0.601 µM (active) in assay [8].
Consider `Cc1cc(C)cc(OP(=O)(Oc2cc(C)cc(C)c2)Oc2cc(C)cc(C)c2)c1`, for which the Potency entry in [1], in assay [2], in [3] and in assay [4] was “inactive” throughout. The Potency in assay [5] is 9.08 µM (active); in assay [6], 5.73 µM (active); in assay [7] it was 22.8 µM (active); in assay [9], 2.03 µM (active).
As for `ClC1=C(Cl)[C@]2(Cl)[C@@H]3[C@@H](Cl)[C@H](Cl)C[C@@H]3[C@@]1(Cl)C2(Cl)Cl`, the Potency entry in [1], in assay [2], in assay [3], in [4], in [5] and in assay [6] was “inactive” in each case. Also, the Potency result in [7] and in assay [8] was “inactive” in each case.
For `CCc1nn(C)c(C(=O)NCc2ccc(C(C)(C)C)cc2)c1Cl`, the Potency result in assay [1], in assay [2], in assay [3] and in assay [9] was “inactive” throughout. Moreover, the Potency in assay [4] was 63.3 µM (active); in [5], 6.33 µM (active); in [6], 17.8 µM (active); in assay [7] it was 22.4 µM (active); in assay [8] it was 21.9 µM (active).
On to `Cc1cc(Cl)ccc1O[C@H](C)C(=O)O`, for which the Potency result in assay [1], in assay [2], in assay [3], in assay [4], in [5] and in assay [6] was “inactive” throughout. Besides, the Potency result in [7], in assay [8] and in assay [9] was “inactive” each time.
Turning to `C=COCCCl`, the Potency entry in assay [1], in assay [2], in [3], in assay [4], in [5] and in [6] was “inactive” each time. In addition, the Potency result in assay [7], in assay [8] and in assay [9] was “inactive” each time.
On to `Cc1cccc(OP(=O)(Oc2cccc(C)c2)Oc2cccc(C)c2)c1`, for which the Potency result in [1], in [2], in assay [3], in assay [4] and in [8] was “inactive” each time. Moreover, the Potency in [5] is 20 µM (active); in [6], 35.6 µM (active); in assay [7], 28.3 µM (active).
Consider `Clc1ccc(C(Cl)(Cl)Cl)c(Cl)c1`, for which the Potency entry in assay [1], in assay [2], in assay [3] and in assay [6] was “inactive” in each case. For the same compound, the Potency in assay [4] was 31.9 µM (active); in assay [5], 80.2 µM (active).
For `CC1(C)CC/C(=C/c2ccc(Cl)cc2)C1(O)Cn1cncn1` (configuration not stated), the Potency entry in [1], in [2], in assay [3] and in assay [8] was “inactive” throughout. Besides, the Potency is 12.6 µM (active) in assay [4], 0.223 µM (active) in assay [5], 1.12 µM (active) in [6] and 35.4 µM (active) in assay [7].
For the compound `NC(=O)CCl`, the Potency result in assay [1], in assay [2], in assay [3], in assay [4], in [5] and in assay [6] was “inactive” in each case. Besides, the Potency entry in assay [7], in assay [8] and in assay [9] was “inactive” throughout.
As for `COC(=O)N(C(=O)N1COC2(C(=O)OC)Cc3cc(Cl)ccc3C2=N1)c1ccc(OC(F)(F)F)cc1` (configuration not stated), the Potency result in assay [1], in [2], in [3], in assay [4], in assay [7] and in assay [8] was “inactive” in each case. For the same compound, the Potency is 0.195 µM (active) in [5], 4.9 µM (active) in [6] and 5.49 µM (active) in assay [9].
On to `O=[N+]([O-])c1ccc(Oc2ccc(C(F)(F)F)cc2[N+](=O)[O-])cc1`, for which the Potency result in assay [1], in [2], in assay [3] and in assay [9] was “inactive” in each case. For the same compound, the Potency in assay [4] was 22.4 µM (active); in assay [5], 0.894 µM (active); in [6] it was 25.2 µM (active); in assay [7] it was 31.7 µM (active); in [8], 6.16 µM (active).
As for `CC(C)(c1ccc(O)c(-c2ccccc2)c1)c1ccc(O)c(-c2ccccc2)c1`, the Potency is 17.8 µM (active) in assay [1]; 63.3 µM (active) in assay [4]; 17.8 µM (active) in assay [5]; 3.17 µM (active) in [6]; 35.6 µM (active) in assay [7]; 5.03 µM (active) in assay [9]. The Potency entry in assay [2], in assay [3] and in [8] was “inactive” throughout.
For `Oc1ccc2ccc3cccc4ccc1c2c34`, the Potency entry in [1], in assay [2], in [3], in assay [4] and in assay [8] was “inactive” in each case. For the same compound, the Potency in assay [5] is 20 µM (active); in assay [6], 35.6 µM (active); in assay [7] it was 0.894 µM (active); in [9], 31.7 µM (active).
With `CCCCCCCCCCCCCC[P+](CCCCCC)(CCCCCC)CCCCCC` (tested in a mixture with another compound), the Potency was 20 µM (active) in assay [1]; 71 µM (active) in assay [2]; 1.26 µM (active) in assay [4]; 20 µM (active) in assay [5]; 22.5 µM (active) in assay [6]; 22.5 µM (active) in assay [7]. Also, the Potency in [8] was 0.692 µM (active); in assay [9], 5.03 µM (active). In addition, the Potency result in [3] is “inactive”.
As for `CC1(C)[C@H](C(=O)O[C@H](C#N)c2cccc(Oc3ccccc3)c2)[C@@H]1/C=C(\Cl)C(F)(F)F`, the Potency entry in [1], in assay [2], in assay [3], in assay [4], in assay [8] and in assay [9] was “inactive” throughout. Besides, the Potency is 5.86 µM (active) and 7.1 µM (active) in assay [5]; 8.28 µM (active) and 7.96 µM (active) in assay [6].
As to `C[As+](C)(C)CC(=O)[O-]`, the Potency result in [1], in assay [2], in assay [3], in assay [4], in [6] and in [7] was “inactive” in each case. Besides, the Potency entry in assay [8] and in [9] was “inactive” in each case.
As for `CCCCCCCCCCBr`, the Potency result in [1], in [2], in assay [3], in assay [4], in assay [5] and in assay [6] was “inactive” throughout. In addition, the Potency entry in assay [8] and in assay [9] was “inactive” each time.
For `O=C(O)c1cc[c]([Hg][Cl])cc1`, the Potency entry in assay [1], in assay [3] and in assay [8] was “inactive” throughout. Also, the Potency in [2] was 71 µM (active); in assay [4], 12.6 µM (active); in assay [6], 4.48 µM (active); in assay [7], 17.8 µM (active); in assay [9] it was 8.94 µM (active).
On to `ClC1=C(Cl)C2(Cl)C3C(Cl)C(Cl)CC3C1(Cl)C2(Cl)Cl` (configuration not stated), for which the Potency entry in [1], in assay [2], in [3], in assay [4] and in [7] was “inactive” throughout. The Potency is 3.16 µM (active) and 3.56 µM (active) in [5]; 24.5 µM (active) in assay [8]; 708 nM (active) and 2 µM (active) in assay [9].
Regarding `N#CCCSCCC#N`, the Potency entry in assay [1], in assay [2], in assay [3], in assay [4], in assay [5] and in assay [6] was “inactive” throughout. Moreover, the Potency entry in assay [8] and in assay [9] was “inactive” each time.
As for `FC(Cl)(Cl)Cl`, the Potency result in [1], in [2], in assay [3], in assay [4], in assay [6] and in assay [8] was “inactive” each time. Further, the Potency entry in assay [9] was “inactive”.

(Values after PubChem BioAssay (Tox21).)
